The values that follow come from the supplement of paper PMC6555819.

Holding throughout (experiment): PBM binding z-score (relative to random genomic background probes); higher = stronger binding; sequences stand for … in GC…GCGATTGACAGCGTAGAATGAAGG
In experiment [1] the test system is FXR:RXRa (NR concentration 270 nM, RXRa partner concentration 90 nM). An outline of the steps:
(§1)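 Binding z-scores were set against random background probes. The data came from custom Agilent 4×180K protein-binding microarrays carrying double-stranded probes with 34-nt variable regions, incubated 1 h with ligand-free nuclear receptor dimers. Partner-specific antibodies detected binding, and scanned fluorescence was regression-normalized.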

The subject of experiment [2] is LXRa:RXRa (NR concentration 270 nM, RXRa partner concentration 90 nM). A digest of the protocol: as §1
Experiment [3] deals with LXRa homodimer (NR concentration 270 nM). A digest of the protocol: as §1
Experiment [4] concerns LXRb:RXRa (NR concentration 270 nM, RXRa partner concentration 90 nM). A digest of the protocol:
as §1

The subject of experiment [5] is PPARa:RXRa (NR concentration 270 nM, RXRa partner concentration 90 nM). A digest of the protocol: as §1
Experiment [6] deals with PPARg:RXRa (NR concentration 180 nM, RXRa partner concentration 90 nM). An outline of the steps: as §1
The subject of experiment [7] is PPARg:RXRa 270nM:90nM, anti-RXR (NR concentration 270 nM, RXRa partner concentration 90 nM). A digest of the protocol:
as §1

Experiment [8] relates to PPARg:RXRa 30nM:10nM, anti-RXR (NR concentration 30 nM, RXRa partner concentration 10 nM). An outline of the steps: as §1
Experiment [9] relates to PPARg:RXRa 90nM:30nM, anti-RXR (NR concentration 90 nM, RXRa partner concentration 30 nM). A digest of the protocol: as §1
Experiment [10] has as its system PPARg:RXRa DBDmut IVT, anti-RXR (DBD mutation: RXRa K156A/R161A, NR concentration 270 nM, RXRa partner concentration 90 nM). A digest of the protocol: as §1
The subject of experiment [11] is PPARg:RXRa IVT, anti-PPARg (NR concentration 270 nM, RXRa partner concentration 90 nM). A digest of the protocol: as §1
Experiment [12] deals with PPARg homodimer (NR concentration 180 nM). A digest of the protocol:
as §1

Experiment [13] has as its system PXR:RXRa (NR concentration 270 nM, RXRa partner concentration 90 nM). A digest of the protocol:
as §1

Experiment [14] has as its system PXR homodimer (NR concentration 270 nM). A digest of the protocol: as §1
The subject of experiment [15] is RARa:RXR (NR concentration 270 nM, RXRa partner concentration 90 nM). A digest of the protocol: as §1
In experiment [16] the test system is RARa homodimer (NR concentration 270 nM). An outline of the steps: as §1
Experiment [17] relates to RARb:RXRa (NR concentration 270 nM, RXRa partner concentration 90 nM). A digest of the protocol: as §1

Take CTATGTAGGTTAAGGGGGCCATTCAGTTTGAAAG: the PBM binding z-score was determined as 1.41 in experiment [1]; 1.83 in experiment [2]; 0.578 in experiment [3]; 4.2 in experiment [4]; 4.65 in experiment [5]; 7 in experiment [6]. For the same sequence, the PBM binding z-score in experiment [7] stood at 6.86; in experiment [8] it was 4.73; in experiment [9] it was 6.88; in experiment [10], 7.13; in experiment [11], 7.17; in experiment [12] it was 1.77. Further, the PBM binding z-score in [13] worked out at 2.69; in experiment [14], 3.67; in experiment [15], 2.17; in experiment [16], 0.379; in experiment [17] it was 1.94.

In the case of TCGAGTAGGTTACGGGGGCATTCTGGGATGAAGA, the PBM binding z-score in [1] was found to be 2.21; in [2] it was 2.51; in experiment [3], 0.493; in experiment [4] it was 5.03; in experiment [5], 4.23; in experiment [6], 6.17. Moreover, the PBM binding z-score amounted to 5.55 in experiment [7]; 3.42 in experiment [8]; 4.95 in [9]; 5.04 in experiment [10]; 5.91 in [11]; 1.3 in experiment [12]. Further, the PBM binding z-score is 2.85 in experiment [13]; 1.48 in experiment [14]; 2.92 in [15]; -0.159 in experiment [16]; 2.27 in experiment [17].

Take CCGAGTAGGTTAAGAGGGGGCATTCAGTGCGAAT: the PBM binding z-score was determined as 3.24 in experiment [1]; 6.72 in experiment [2]; 1.5 in experiment [3]; 5.79 in experiment [4]; 3.21 in experiment [5]; 1.93 in experiment [6]. Besides, the PBM binding z-score in experiment [7] was 3.19; in [8] it was 0.978; in [9], 2.43; in experiment [10], 4.47; in experiment [11] it was 4.75; in experiment [12], 2.41. In addition, the PBM binding z-score in [13] is 4.95; in experiment [14], 6.8; in experiment [15] it was 2.7; in [16], 1.37; in experiment [17], 2.28.

As to TCGAGTAGGTTACGGGGGCTTTCAGGGATGAAGA, the PBM binding z-score in experiment [1] was 1.64; in [2], 2.06; in experiment [3], 0.118; in experiment [4], 4.46; in experiment [5] it was 3.23; in experiment [6], 3.47. Further, the PBM binding z-score in experiment [7] worked out at 3.94; in experiment [8], 2.05; in [9], 3.12; in experiment [10], 4.35; in experiment [11], 4.61; in experiment [12], 0.803. Moreover, the PBM binding z-score in experiment [13] is 1.87; in experiment [14], 0.25; in experiment [15], 1.99; in experiment [16], -0.0109; in [17] it was 1.69.

For CTATGTAGGGTAAGGGGGTCATTCAGTTTGAAAG, the PBM binding z-score turned out to be 5.03 in experiment [1]; 4.71 in experiment [2]; 2.41 in experiment [3]; 6.36 in [4]; 6.11 in experiment [5]; 8.15 in [6]. The PBM binding z-score in experiment [7] worked out at 7.52; in experiment [8], 5; in experiment [9] it was 7.42; in [10], 7.14; in experiment [11], 7.72; in experiment [12] it was 4.11. The PBM binding z-score stood at 5.91 in [13]; 11.1 in experiment [14]; 5.58 in experiment [15]; 1.26 in experiment [16]; 3.72 in [17].

In the case of TCGAGTAGGTTAGGGGGGCATTCAGGGATGAAGA, the PBM binding z-score turned out to be 3.28 in [1]; 3.15 in [2]; 1.42 in experiment [3]; 5.64 in [4]; 3.3 in [5]; 5.66 in [6]. The PBM binding z-score in [7] turned out to be 4.97; in experiment [8], 3.63; in experiment [9] it was 5.01; in experiment [10], 4.38; in experiment [11], 5.24; in experiment [12], 2.84. For the same sequence, the PBM binding z-score worked out at 3.99 in [13]; 3.93 in experiment [14]; 3.47 in [15]; 2.35 in experiment [16]; 3.15 in [17].

As to TCGATTAGGTTACGGGGGCATTCAGGGATGAAGA, the PBM binding z-score in experiment [1] stood at 3.28; in experiment [2], 3.73; in experiment [3], 1.5; in experiment [4], 5.59; in experiment [5], 4.45; in [6], 5.21. The PBM binding z-score turned out to be 5.33 in experiment [7]; 4.89 in experiment [8]; 5.46 in [9]; 5.15 in [10]; 5.84 in experiment [11]; 2.49 in experiment [12]. Further, the PBM binding z-score in experiment [13] came out at 3.63; in experiment [14] it was 2.83; in [15] it was 3.51; in experiment [16], 1.32; in experiment [17] it was 3.28.

Regarding CTATGTAGGTTAAGGGGATCATTCAGTTTGAAAG, the PBM binding z-score is 0.585 in experiment [1]; 0.973 in experiment [2]; 0.126 in experiment [3]; 2 in [4]; 3.77 in experiment [5]; 5.97 in experiment [6]. The PBM binding z-score in experiment [7] turned out to be 5.5; in experiment [8], 3.3; in experiment [9], 4.86; in experiment [10] it was 7.23; in experiment [11], 6.92; in experiment [12], 1.89. Moreover, the PBM binding z-score in experiment [13] turned out to be 1.01; in experiment [14] it was 0.432; in experiment [15], 0.816; in experiment [16] it was 0.323; in [17], 1.05.
